Results on 40 molecules are retold here after PubChem BioAssay (Tox21).

The structures appear in SMILES notation. Several values for one entry are separate records, joined by “and”; a condition that tells them apart may be missing. Identical values can stand only once. Results filed as inconclusive are left out. Where a call stands in place of a potency, no number is given. Activity calls are given as the source filed them. Calls come from the whole dose curve; as a rule, active = well fitted cell-killing curve with a large enough effect in the repeat runs; inconclusive = weak or mixed curves, or effect the other way; inactive = flat fitted curve, though single readings scatter.
Potency is the fitted concentration of half-maximal effect.

A short description of this test: qHTS RealTime-Glo MT Cell Viability Assay in HepG2 cells - 0 hour (AID 1224889). Note: nearly all actives have a fitted effect of over 50% in size. The conditions noted are these: RealTime-Glo luminescence; series mostly up to 76.8 µM. The text has this:
U.S. Tox21 Program National Center for Advancing Translational Sciences [NCATS] NIH Chemical Genomics Center [NCGC] U.S. Environmental Protection Agency [EPA] National Institutes of Environmental Health Sciences [NIEHS] National Toxicology Program [NTP] U.S. Food and Drug Administration [FDA] Tox21 Assay Overview: Measure of cell viability is critical in the cell-base assay. Analysis of cell viability is necessary for the characterization of cell responses to cytotoxic drugs and environmental stress. A RealTime-Glo MT Cell Viability Assay to monitor cell viability in real time of continues cell culture during 40 hours of compound treatment was used to screen Tox21 10K library compounds in HepG2 cells. The RealTime-Glo MT Cell Viability Assay is a nonlytic, homogeneous, bioluminescent method to measure cell viability in real time using a simple, plate-based method. The assay involves adding NanoLuc luciferase and a cell-permeant prosubstrate to cells in culture. Viable cells reduce the proprietary prosubstrate to generate a substrate for NanoLuc luciferase. This substrate diffuses from cells into the surrounding culture medium, where it is rapidly used by the NanoLuc Enzyme to produce a luminescent signal. The signal correlates with the number of viable cells, making the assay well suited for cytotoxicity studies.
Tox21 Assay Protocol Summary: The mixture of HepG2 cell suspension and reagents were dispensed at 600cells/6 ul/well in 1536-well tissue culture treated black solid bottom plates using a Multidrop dispenser. After the assay plates were incubated at a 37 C/5% CO2 incubator for 5 hours, 23 nL of compounds dissolved in DMSO, positive and negative controls was transferred to the assay plate by a pintool work station. The plates were incubated at 37 C for 40 hours. The luminescence intensity were measured at 0h, 8h, 16h, 24h, 32h and 40h time points using ViewLux plate reader during compound treatment.
A general note: In qHTS, concentration-response curves come from the screen itself.
`O=C(O)c1ccc(C(=O)O)cc1`: the Potency result is “inactive”.
Then `c1ccc2scnc2c1`, with “inactive”; and `CN(C)CCC(c1ccc(Cl)cc1)c1ccccn1` (stereo not given), with “inactive”.
For `Cc1cccnc1` the value was “inactive”.
Then `Cc1cc(C)c(C)cc1C`, with “inactive”.
Take `CC1=CCC2CC1C2(C)C` (stereo not given): the Potency entry is “inactive”.
For `O=P(OC(CCl)CCl)(OC(CCl)CCl)OC(CCl)CCl` the value was “inactive”.
On to `CCCCC(CC)COC(=O)CCCCC(=O)OCC(CC)CCCC` (stereo not given), for which the Potency entry was “inactive”.
As for `CCc1ccc(CCOc2ccc(CC3SC(=O)NC3=O)cc2)nc1` (stereo not given), the Potency entry was “inactive”.
For `Nc1ccccc1[N+](=O)[O-]` the value was “inactive”; for `CCC(O)OCCCOC` (stereo not given), “inactive”; for `C[C@H]1C[C@@H]2[C@H]([C@@H](O)C[C@@]3(C)[C@H]2CC[C@]3(O)C(=O)CO)[C@@]2(C)C=CC(=O)C=C12`, 871 nM (active) and 1.9 µM (active).
With `COc1ccc2cc([C@H](C)C(=O)O)ccc2c1`, the Potency result is “inactive”.
Then `O=[N+]([O-])c1ccc(/C=C/c2ccc([N+](=O)[O-])cc2S(=O)(=O)O)c(S(=O)(=O)O)c1`, with “inactive”; and `CCCCCCCCCCCCCCO`, with “inactive”.
As for `CCOC(=O)NNc1nncc2ccccc12`, the Potency result is “inactive”.
On to `N[C@@H](Cc1cc(I)c(Oc2cc(I)c(O)c(I)c2)c(I)c1)C(=O)O`, for which the Potency entry is “inactive”.
Then `Cc1ccc(N(C)C)cc1`, with “inactive”.
For `CCCCCCCCCCCCOCCO` the value was “inactive”; for `C#C[C@]1(O)CC[C@H]2[C@@H]3CCC4=CC(=O)CC[C@@H]4[C@H]3CC[C@@]21C`, “inactive”; for `OCc1cccnc1`, “inactive”.
Consider `C=CCNC(N)=S`, for which the Potency result is “inactive”.
For `COS(C)(=O)=O` the value was “inactive”; for `c1c[nH]cn1`, “inactive”.
For `O=c1[nH]c(=O)n([C@H]2C[C@H](O)[C@@H](CO)O2)cc1Br` the value was “inactive”; for `O=C(O)[C@H](O)[C@@H](O)[C@H](O)[C@H](O)CO`, “inactive”; for `CCCCOC(=O)COc1ccc(Cl)cc1Cl`, “inactive”.
For `Cc1cccc(O)c1` the value was “inactive”; for `CC(C)CC(=O)CC(C)C`, “inactive”.
For `CC(C)(N)CO`, the Potency entry was “inactive”.
Then `Cc1ccc2oc(=O)ccc2c1`, with “inactive”; and `O=c1[nH]c(=O)n([C@H]2CCCO2)cc1F`, with “inactive”; and `CC1=CC(=O)NS(=O)(=O)O1`, with “inactive”.
For `CN(C)CCCN` the value was “inactive”; for `CCCCCCCCCCCCCCCO`, “inactive”; for `CCCCCCOCCO`, “inactive”.
Then `COc1cc(Cc2cnc(N)nc2N)cc(OC)c1OC`, with “inactive”; and `CCCCCCCCCC`, with “inactive”.
`O=C(O)c1cc(C(=O)O)cc(S(=O)(=O)O)c1`: the Potency result was “inactive”.
Consider `CC(C)(C)[C@@H](O)[C@@H](Cc1ccc(Cl)cc1)n1cncn1`, for which the Potency entry was “inactive”.
